Data on 60 sequences can be found in the OligoGym collection.

What all share (assay): pooled miR-30 sensor sort-seq; sequence = guide strand
What all share (settings): shRNA

The target in assay [1] is FAM22D.
The target in assay [2] is FAM22F.
Assay [3] deals with FAM203A.
The target of assay [4] is FAM194A.
For assay [5], the target named is FAM73A.
Assay [6] has as its target FAN1.
Assay [7] concerns the target FBXL21.
The target in assay [8] is FBLIM1.
Assay [9] concerns the target FBXL3.
The target of assay [10] is FASN.
Also: reference of the scale not given here.

For the sequence ATGAATGACGGCCTCCACCTTG, the sensor-assay potency score (higher = more potent) in [1] is -1.02.
In [1], TAAGACCAAGGTCTGCGCCTGA showed a sensor-assay potency score (higher = more potent) of -0.117.
Sequence TTGAAAGTAAACAGGTTCCTGG displayed a sensor-assay potency score (higher = more potent) in [1] of -0.42.
Take TAAGACCCAGAGAGTGACCTGG: in [1], the sensor-assay potency score (higher = more potent) was -0.135.
In assay [2], TGACAGGAGACTCTCCAGGGAG had a sensor-assay potency score (higher = more potent) of -0.895.
Sequence TGATGTCGGTGCTCGAAGCAGC registered a sensor-assay potency score (higher = more potent) in [3] of -0.572.
The sequence TTTATCAGACAAATCTTGGAGC gave a sensor-assay potency score (higher = more potent) in [4] of -0.442.
Consider TTGGTCTCTGCTCGCCGGTGGG, for which the sensor-assay potency score (higher = more potent) in assay [1] was -1.33.
On to TGCATCAGGTTCTCGCTGCTTG, for which the sensor-assay potency score (higher = more potent) in assay [3] was -0.383.
In assay [1], TGAGGAAGCACGAAAGCGCTTC showed a sensor-assay potency score (higher = more potent) of -0.41.
The same measure, in the same setting: next, TTGGTGACGAAGTCTTTCTGGG: -0.0512.
With TGGACCACGCACCTGTCGGGGT, the sensor-assay potency score (higher = more potent) in assay [3] is -1.1.
TTTAGTTTCGACTCTTCTGGAT yielded a sensor-assay potency score (higher = more potent) in [4] of 0.0335.
Take AAGTTAGACAGCACCAGAGGGC: in assay [1], the sensor-assay potency score (higher = more potent) is -0.454.
TAGAATATTTGTGTTGTCCCAT registered a sensor-assay potency score (higher = more potent) in assay [4] of 0.0372.
For TTCCACAATGAGAAAAGCCAAG, the sensor-assay potency score (higher = more potent) in assay [1] was -1.63.
AGGTCCAAGCAACCACTCGTGA came in with a sensor-assay potency score (higher = more potent) in assay [3] of -1.79.
In assay [3], TTCAACAAGCATCTTGCGGATG gave a sensor-assay potency score (higher = more potent) of -0.806.
For AAGGACTTGAGTCCAACCTGGC, the sensor-assay potency score (higher = more potent) in assay [2] was -0.389.
TTGCAGTGGTTTTCTGTCCAGT returned a sensor-assay potency score (higher = more potent) in assay [3] of -0.715.
With TTCTCTAAGAGCTCATTCCTGA, in assay [4], the sensor-assay potency score (higher = more potent) was -0.231.
In turn, TGGTCTCTGCTGGTCTCTGGGG registered a sensor-assay potency score (higher = more potent) in [1] of -1.54.
The sequence AATTCTTCCAGGAATTGGGGAT yielded a sensor-assay potency score (higher = more potent) in assay [1] of -0.511.
TCTTGCGGATGTCTGCATCAGG returned a sensor-assay potency score (higher = more potent) in assay [3] of -1.13.
TTTCTGAGCAGATGGAGACTGA displayed a sensor-assay potency score (higher = more potent) in [2] of -0.731.
Turning to TCTCTCGCTGCTTCTTGGCCAG, the sensor-assay potency score (higher = more potent) in [2] was -0.748.
Consider ATGGCTTCAACAAGCATCTTGC, for which, in assay [3], the sensor-assay potency score (higher = more potent) was -0.247.
As for TACTCCTGCACCACTTCTGGGG, the sensor-assay potency score (higher = more potent) in [1] is -0.442.
TTTTCTTTTGCCTTGAGTCTGT: the sensor-assay potency score (higher = more potent) in assay [4] came out at 0.354.
On to TGCAAGTCGACAGGCAGCCGTT, for which the sensor-assay potency score (higher = more potent) in assay [3] is -1.26.
In assay [1], TTCTCATAGACACTCCTGGGGT displayed a sensor-assay potency score (higher = more potent) of -0.655.
Still for that read-out and setting: to TGTTCTGTCACCAGAGGTGTGC belongs -0.395.
In [1], TTCGGTGTCAGGACTCTGGGGA showed a sensor-assay potency score (higher = more potent) of 0.265.
TTCTTGGACTTGCTGGCAGGAG registered a sensor-assay potency score (higher = more potent) in [2] of -0.948.
As for TTTGAAAGTAAACAGGTTCCTG, the sensor-assay potency score (higher = more potent) in assay [1] is -0.0805.
Turning to TTGACAGGAGACTCTCCAGGGA, the sensor-assay potency score (higher = more potent) in assay [2] is -0.14.
The same measure, in the same setting: to AAGCACAGCAGGGTCTTCGGAC belongs -0.95.
The sequence TTGAACCTTTGTCTGATGCTGC showed a sensor-assay potency score (higher = more potent) in assay [5] of 0.182.
With TACTGGAACAACTTGAACCTTT, the sensor-assay potency score (higher = more potent) in assay [5] was found to be 0.0533.
For the sequence TTGAACTTTTTACAGCTCGGAG, the sensor-assay potency score (higher = more potent) in assay [6] is -1.04.
For the sequence TAGAGTGTCACTATTATTGGCC, the sensor-assay potency score (higher = more potent) in assay [7] was 0.27.
In [8], TTCTGGTAGAAGCTCTGCCCAG came in with a sensor-assay potency score (higher = more potent) of -1.24.
TCACACAGTCTTACAAACCTGA: in [7], the sensor-assay potency score (higher = more potent) was 0.117.
TTGCACACACTACTAGTTCAAC registered a sensor-assay potency score (higher = more potent) in assay [9] of -1.05.
As to TGCATAACAACATTAACTCTAG, the sensor-assay potency score (higher = more potent) in [7] is -0.667.
TTGAAGAGCTGCATAGGTGCAG: the sensor-assay potency score (higher = more potent) in assay [8] amounted to 0.627.
For the sequence TTGAGTTGATAAAAACAACTGT, the sensor-assay potency score (higher = more potent) in [7] worked out at 0.22.
Regarding AAGAACTCCAGGTTGTCCCTGT, the sensor-assay potency score (higher = more potent) in assay [10] was found to be 0.747.
For the sequence TTCTTTGAAGAACGTCTCGAAT, the sensor-assay potency score (higher = more potent) in assay [7] was -1.19.
Turning to TCTGGTAGAAGCTCTGCCCAGC, the sensor-assay potency score (higher = more potent) in assay [8] was -0.202.
Sequence TTGAGCTCCTGCAGCAGTGGGG had a sensor-assay potency score (higher = more potent) in assay [10] of -0.482.
The sequence TGAAGAGCTGCATAGGTGCAGC showed a sensor-assay potency score (higher = more potent) in assay [8] of -0.713.
In [7], TAACAACATTAACTCTAGGGGA had a sensor-assay potency score (higher = more potent) of -0.101.
With TCTAAGTCTGCAATGAGTGAGG, the sensor-assay potency score (higher = more potent) in assay [8] is -0.617.
As for TACTCTTCTGAATAGTATGGAA, in [9], the sensor-assay potency score (higher = more potent) was -0.502.
In turn, TTTCCTGTAGAAGTCGTCCAGG displayed a sensor-assay potency score (higher = more potent) in assay [8] of -0.297.
The sequence TCAAATTCAAACTTTCTCCAAA registered a sensor-assay potency score (higher = more potent) in [7] of -0.476.
Still for that read-out and setting: next, AACAACATTAACTCTAGGGGAA: -0.232.
For the sequence TTCAGTGTGAATTTCATCTAGG, in assay [7], the sensor-assay potency score (higher = more potent) is 0.327.
In assay [10], TCGAAGAAGAAGGAGAGCCGGT returned a sensor-assay potency score (higher = more potent) of 0.123.
